DAGLB inhibitor: diacylglycerol lipase beta (human) inhibition | Q8NCG7 | HEK293T DAGLB membrane lysate, EnzChek fluorogenic substrate | inhibition, % at 5.17 µM | 340,000 tested, 0.059% active; in the data active = inhibition above about 34%
sPLA2-III inh: Inhibits HGIII-sPLA2 liposome hydrolysis, primary screen | QFRET BODIPY PC-A2 liposome hydrolysis, fluorescence | inhibition, % at 12.2 µM | 370,000 tested, 0.56% active | AID 743126;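 active = inhibition above mean plus 3 SD of compounds lying within the high and low control bounds, cut at about 19% in these data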
Target sequence (Q9NZ20 whole entry, looked up): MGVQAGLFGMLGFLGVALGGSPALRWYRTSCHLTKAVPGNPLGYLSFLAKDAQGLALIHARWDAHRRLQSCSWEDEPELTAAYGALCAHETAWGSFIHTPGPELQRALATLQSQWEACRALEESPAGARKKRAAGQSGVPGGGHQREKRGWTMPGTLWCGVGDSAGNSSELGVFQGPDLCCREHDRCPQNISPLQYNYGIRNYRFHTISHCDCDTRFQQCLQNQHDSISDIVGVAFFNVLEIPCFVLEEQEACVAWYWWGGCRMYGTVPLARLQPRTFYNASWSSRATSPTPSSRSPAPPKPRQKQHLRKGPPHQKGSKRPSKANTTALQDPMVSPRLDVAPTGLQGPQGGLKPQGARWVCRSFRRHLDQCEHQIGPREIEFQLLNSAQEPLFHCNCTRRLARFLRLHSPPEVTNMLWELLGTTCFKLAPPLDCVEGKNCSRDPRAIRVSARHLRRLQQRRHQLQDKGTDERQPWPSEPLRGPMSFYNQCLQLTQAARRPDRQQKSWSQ
Cardio protect: myocardial damage modulation in H9c2 cells; H9c2 cardiomyocytes, H2O2 injury protection, ATPLite, 2 h; protection from H2O2 cell death, % at 20 µM; 360,000 tested, 0.63% active; AID 588492;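 active = compounds giving at least 50% protection of heart cells from peroxide-induced death in the single-dose screen, raw or plate-pattern-corrected value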
ABHD5 PLIN5 PPI: ABHD5-PLIN5 protein interaction inhibition; Split G. princeps luciferase complementation, luminescence, 4 h; inhibition, % at 4 µM; 360,000 tested, 0.78% active; AID 602281;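 active = inhibition above the mean inhibition across every tested compound plus 3 SD, cut at about 22% in these data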
Myeloid diff MLP: compounds promoting myeloid differentiation; 360,000 tested, 1% active; calls only at 10 µM; ER-HoxA9 myeloid progenitors, lysozyme-GFP differentiation, flow cytometry;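 active = normalized GFP-positive differentiation at or above the plate's own cutoff, the solvent-only control mean plus 3 SD; inconclusive = no clear call, values can overlap the other calls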;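 note: cells exposed to compound for four days before flow analysis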
Rtt109 HAT inh: blocks Candida albicans Rtt109/Vps75 acetyltransferase activity. inhibition, % at 34.9 µM. Q5AAJ8. purified Rtt109/Vps75, ThioGlo CoA-SH fluorescence, 4 h. 330,000 tested, 0.16% active;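 active = inhibition of at least 50% in every replicate; inconclusive = best replicate reaches 50% inhibition but some replicates fall short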
Hits are given with their value; i = inactive; ? = inconclusive; nt = not tested or not shown; + = active, no number; ! = not confirmed by another sample. Hits are enriched below; roughly 2.9% of the tested compounds scored in any of these assays.

SMILES	DAGLB inhibitor	sPLA2-III inh	Cardio protect	ABHD5 PLIN5 PPI	Myeloid diff MLP	Rtt109 HAT inh
COc1ccc(NC(=O)/C(C#N)=C\C=C\c2ccco2)cc1	i	i	i	i	?	i
Cc1ccccc1CSc1ccc2nnc(-c3ccccn3)n2n1	i	i	i	i	+	i
Cc1cc(Cl)ccc1OCC(=O)NCC(=O)N/N=C/c1ccco1	i	i	i	i	i	i
Nc1ncnc2c1ncn2[C@@H]1O[C@H](CNCc2ccc(OCC(=O)Nc3ccccn3)cc2)[C@@H](O)[C@H]1O	i	i	i	i	i	i
COC(=O)/N=C/c1c(NCc2ccccc2)nc2c(C)cccn2c1=O	i	i	i	i	i	nt
O=[N+]([O-])c1ccc(CS(=O)c2ccccc2)cc1 (centres undefined)	i	i	i	i	i	i
CC1CC(C)CN(S(=O)(=O)c2ccc(C(=O)N3CCCC3)cc2)C1 (centres undefined)	i	i	i	i	+	i
CC(C)Cn1c(=O)c(C(=O)NCc2ccccn2)c(O)c2ccccc21	i	i	56.2	i	i	i
O=C(CN1C(=O)S/C(=C\C=C\c2ccccc2)C1=O)Nc1cccc(O)c1	i	i	i	i	i	i
O=c1[nH]cnc2c1nnn2Cc1ccccc1	i	i	i	i	i	i
Clc1ccc(-c2cnc3cccnn23)cc1	nt	i	i	i	i	nt
Cc1ccc(CN2CCCN(Cc3ccc(F)cc3Cl)S2(=O)=O)cc1	i	i	i	i	i	i
Cc1c(C(=O)Nc2ccccc2N2CCN(C)CC2)oc2ccc(F)cc12	i	i	i	22.0	i	i
Cc1ccc(N/C(=N/S(=O)(=O)c2cccs2)c2ccccc2)c(C)c1	i	i	i	i	+	i
Cc1ccc(NC(=S)NC2CCN(Cc3ccccc3)CC2)cc1C	i	i	i	i	+	i
COC(=O)[C@@H](N)Cc1ccc(O)c(O)c1	i	i	58.5	i	i	i
O=[N+]([O-])c1cccc(/C=C/c2ccc3cccc(O)c3n2)c1	i	i	i	i	i	i
Fc1ccc(NC2CCC23CCC(c2ccccc2)CC3)cc1C(F)(F)F (centres undefined)	nt	i	nt	nt	nt	nt
Cc1ccc(C)c(OCC(=O)Nc2ccccc2C(=O)N2CCOCC2)c1	i	i	i	i	i	i
Cc1cc(C)c2ccc(NN)nc2c1O	i	i	79.0	i	i	i
CCCCn1nc2cc(C(=O)NCC34CC5CC(CC(C5)C3)C4)ccc2c1OCC	i	i	i	i	+	i
CC1CCC2(CC1)NC(=O)N(NC(=O)c1cccc(N(C)C)c1)C2=O (centres undefined)	i	i	i	i	i	?
O=C1CCC(=O)N1c1ccc(-c2nc3ccccc3s2)cc1	i	i	i	i	i	52.1
Cc1oc(-c2ccccc2)nc1C(=O)OCC(=O)NCc1ccc(Cl)cc1	i	i	i	i	i	i
COc1ccccc1C(=O)Nc1nc(-c2ccc3c(c2)OCCO3)cs1	i	i	64.5	i	i	i
SMILES	DAGLB inhibitor	sPLA2-III inh	Cardio protect	ABHD5 PLIN5 PPI	Myeloid diff MLP	Rtt109 HAT inh
C#CCOCCOCCOCCNc1nc(N2CCN(C(=O)[C@H](CCCCN)n3cc([C@@H](N)C(C)CC)nn3)CC2)nc(N2CCN(C(=O)[C@H](Cc3cc4ccccc4[nH]3)n3cc([C@@H](N)CC(C)C)nn3)CC2)n1 (some centres undefined)	i	nt	i	24	i	i
O=C(Nc1ccc(Cl)cc1)N1CCN(c2ccc3nnc(-c4ccc(F)cc4)n3n2)CC1	i	i	53.1	i	i	i
O=C(O)/C=C/C(=O)NCCc1cccc(Cl)c1	i	i	i	i	i	i
CCc1cc(/C(Cc2ccccn2)=N\O)c(O)cc1O	i	i	i	i	+	i
COc1ccc(C(C)NC(=O)Cc2cccs2)cc1 (centres undefined)	i	i	i	i	i	i
COc1ccc2[nH]c(C)c(CCN(Cc3cccs3)C(=S)Nc3ccc(F)cc3)c2c1	i	nt	i	i	+	i
N#Cc1sc2nc(-c3cccs3)cc(-c3ccc(F)cc3)c2c1N	i	i	i	i	+	i
Cc1cc2c(Nc3ccccc3)ncnc2s1	i	i	i	i	i	i
COc1ccc(OCc2nn3c(-c4ccco4)nnc3s2)cc1	i	i	i	i	i	i
CCN(C[C@H]1N[C@@](CC)(C(=O)OC)[C@H]2C(=O)N(Cc3ccccc3)C(=O)[C@@H]12)S(=O)(=O)c1ccc(F)cc1	i	i	59	i	i	i
CC(C)c1nc(SCC(=O)NC2CCCC2)c2ccccc2n1	i	i	i	i	+	i
CC(C)NC(=O)c1sc2nc3c(c(-c4cccs4)c2c1N)CN(C)CC3	i	i	i	i	i	i
O=C(NC(=S)N1CCN(c2ccc(O)cc2)CC1)c1ccco1	i	i	i	i	i	i
COc1ccc(NC(=O)Cn2nc(C)c([N+](=O)[O-])c2C)cn1	i	i	i	i	i	i
COc1cc(-c2cc(O)c(-c3ccc4ccccc4n3)c(=O)[nH]2)cc(OC)c1OC	i	i	62.3	i	nt	i
O=S(=O)(c1ccc(N2CCN(CCO)CC2)nc1)N1CCOCC1	i	i	i	i	i	i
Cc1ccc(C(=O)Nc2cccc(C(F)(F)F)c2)cc1Nc1cncnc1	i	i	i	i	+!	i
CCOC(=O)Cc1ccc(Nc2nc(NCc3cccs3)nc3ccsc23)cc1	nt	i	i	i	i	nt
Cc1c2ccccc2cc[n+]1CCCS(=O)(=O)[O-]	i	i	i	i	i	nt
COc1cc2c(cc1OC)-c1nc3ccccc3c(=O)n1C(C)(C)C2	i	i	i	i	+	i
CCOCCCNc1nc2c(C)cccn2c(=O)c1/C=C1\SC(=S)N(CC(C)C)C1=O	i	i	i	i	+	i
S=C(NCc1ccccc1)Nc1ccncc1	i	i	i	i	+	i
CCOc1cc(/C=C2\C(=O)N(CCc3ccc(OC)c(OC)c3)C(C)=C2C(=O)OC)ccc1O	i	i	i	i	i	i
CCOC(=O)C1CCN(c2cc3c(cc2NC(=O)c2ccc(OC)c(OC)c2)n(C)c(=O)n3C)CC1	i	i	54.5	i	i	i
CCOC(=O)c1sc2nc(C)nc(SCC(=O)N(C)C3CCS(=O)(=O)C3)c2c1C (centres undefined)	i	i	i	i	i	50
COc1ccccc1S(=O)(=O)N1CCn2cccc2C1C (centres undefined)	i	i	i	i	i	i
Oc1ccc2ccccc2c1/C=N/c1nccs1	i	i	i	i	i	i
CNc1ccc(Br)cc(C(=O)/C=C/c2ccc(OC)cc2)c1=O	i	i	i	i	i	i
Clc1cc(Br)ccc1OCCCNCc1ccccc1	i	i	i	22	i	i
